The campaign covered roughly 140,000 compounds. About 860 (0.61%) were called active. Only a selection was taken, and actives are over-represented in it overall. Values without a mark were called inactive. Cut-off read from the data, not from the text of the source: active = inhibition above about 25%; inactive = the rest.
Biological target: E3 ubiquitin-protein ligase RBX1 (Homo sapiens) + Cullin-1 (Homo sapiens) (UniProt P62877+Q13616)
Experiment: inhibitors of human ROC1-CUL1 ubiquitin ligase activity (AID 1347404)
Settings: in vitro K48 di-Ub FRET, acceptor:donor ratio, 45 min; at 10 µM; stronger effect = higher value

Sequence of E3 ubiquitin-protein ligase RBX1 (Homo sapiens) + Cullin-1 (Homo sapiens) (P62877 whole entry, looked up): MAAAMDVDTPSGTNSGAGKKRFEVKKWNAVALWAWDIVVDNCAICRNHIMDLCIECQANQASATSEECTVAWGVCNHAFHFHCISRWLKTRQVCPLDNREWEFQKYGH
Sequence of E3 ubiquitin-protein ligase RBX1 (Homo sapiens) + Cullin-1 (Homo sapiens) (Q13616 whole entry, looked up): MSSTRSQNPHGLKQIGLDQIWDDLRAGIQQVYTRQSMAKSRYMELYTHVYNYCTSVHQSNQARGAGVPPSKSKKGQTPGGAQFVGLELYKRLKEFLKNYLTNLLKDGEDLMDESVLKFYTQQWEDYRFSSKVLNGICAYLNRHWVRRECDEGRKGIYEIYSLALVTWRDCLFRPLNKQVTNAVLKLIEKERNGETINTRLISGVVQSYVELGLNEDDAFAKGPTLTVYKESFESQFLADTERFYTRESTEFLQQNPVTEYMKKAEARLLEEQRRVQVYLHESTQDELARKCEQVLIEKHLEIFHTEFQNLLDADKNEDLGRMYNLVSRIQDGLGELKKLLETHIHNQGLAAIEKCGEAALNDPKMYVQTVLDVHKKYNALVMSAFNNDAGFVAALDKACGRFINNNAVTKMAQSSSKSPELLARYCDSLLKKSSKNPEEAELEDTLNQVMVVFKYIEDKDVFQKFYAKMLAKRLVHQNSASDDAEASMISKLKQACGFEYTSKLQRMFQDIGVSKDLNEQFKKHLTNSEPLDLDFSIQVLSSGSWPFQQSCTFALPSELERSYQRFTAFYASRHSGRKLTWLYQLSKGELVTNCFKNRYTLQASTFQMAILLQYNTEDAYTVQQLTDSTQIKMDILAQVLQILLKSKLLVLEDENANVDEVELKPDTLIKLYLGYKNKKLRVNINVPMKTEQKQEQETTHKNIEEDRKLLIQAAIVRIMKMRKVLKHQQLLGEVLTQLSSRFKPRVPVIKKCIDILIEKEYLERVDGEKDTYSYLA

| Structure (SMILES) | inhibition |
| --- | --- |
| O=C(NNc1cc(N2CCCC2)nc(N2CCCC2)n1)c1ccccc1 | 31.7% (active) |
| O=C(Nc1ccc(S(=O)(=O)O)c2ccccc12)c1ccc(C(=O)Nc2ccc(S(=O)(=O)O)c3ccccc23)cc1 | 2.57% |
| N#Cc1ccc(-c2nc3cc(C#N)c(C#N)cc3nc2-c2ccccc2)cc1C#N | 0.0365% |
| COc1ccc(-c2n[nH]c(=O)c3ccccc23)cc1 | 0.605% |
| CCN1CCN(c2nc(-c3ccc(OC)cc3)cc(=O)[nH]2)CC1 | 5.84% |
| CC(Oc1ccc(F)cc1)C(=O)NC(C)c1ccccc1 (stereo unspecified) | -5.33% |
| Fc1cc(Br)cc2c1NC(c1ccccc1C(F)(F)F)C1CC=CC21 (stereo unspecified) | 1.76% |
| O=C(OCc1ccccc1)c1cncc(Br)c1 | -7.74% |
| COCCNC(=O)C1CCN(c2nc(C)c3cc(C)c(C)cc3n2)CC1 | -4.41% |
| Cc1cc(C)cc(N2CC(C(=O)N3CCc4ccccc4C3)CC2=O)c1 (stereo unspecified) | 6.46% |
| Cc1nn(-c2ccccc2)c(Cl)c1C1c2c(n[nH]c2-c2ccccc2)OC(=N)C1C#N (stereo unspecified) | -6.2% |
| COc1ccc2c(c1)OC(C)CN(Cc1ccc3cccnc3c1)C2 (stereo unspecified) | 1.92% |
| C=CCNC(=O)C1CCN(S(=O)(=O)N(C)C)CC1 | 8.77% |
| CCOC(=O)C1=C(C)N=c2s/c(=C\c3cc(C)n(-c4ccc(Br)cc4)c3C)c(=O)n2C1c1ccccc1Cl (stereo unspecified) | -10.4% |
| COc1ccc(OC)c(/C=C/C(=O)c2ccc(OC)c(OC)c2)c1 | -2.06% |
| CCOc1cccc2c1N[C@@H](c1ccc(C(=O)O)cc1)[C@H]1CC=C[C@@H]21 | 68.9% (active) |
| CCC(C)C(=O)Nc1ccc(I)cc1 (stereo unspecified) | 3.94% |
| COc1ccccc1C(=O)Nc1ccnn1C1CCN(Cc2nccn2C)CC1 | 9.37% |
| Nc1scc2c1c(=O)oc1ccccc12 | 57% (active) |
| CCCCCOc1cccc(OCC(=O)Nc2cccc(OC)c2)c1 | 0.894% |
| CCOC(=O)C1=C(C)N=c2s/c(=C\c3ccc(N(CC)CC)cc3O)c(=O)n2C1c1ccc(Br)cc1 (stereo unspecified) | 49.4% (active) |
| CCCc1sc(-n2c(C)cc(/C=C3/C(=O)NC(=S)N(C)C3=O)c2C)c(C#N)c1C | 76.1% (active) |
| CCc1ccccc1-c1nc2c(cnn2C)[nH]1 | 5.57% |
| CN1C(=O)C(C(=NCc2ccccc2)c2nn[nH]n2)C(=O)c2ccccc21 (stereo unspecified) | 2.67% |
| COc1cc(C(=O)O)ccc1OC(=O)C1CCCCC1 | 2.41% |
| Cc1ccc(OCc2ccc(C(=O)N/N=C/c3sccc3C)cc2)cc1C | -9.15% |

From PubChem BioAssay AID1347404 (Pan Lab, Icahn School of Medicine at Mount Sinai, 2020)
